Assay [1] can be described thus: A549 cell viability effects, profiling panel, calcein-AM fluorescence, 48 h, basal (AID 1162). The following applies: higher = more signal.
A short description of assay [2]: adipocyte viability effects, profiling panel, cell-based, 3T3-L1 adipocytes, calcein-AM fluorescence, 48 h, basal (AID 1163). The following applies: 3T3-L1 adipocytes viability, higher = more signal.
A short description of assay [3]: HepG2 cell viability effects, profiling panel, calcein-AM fluorescence, 48 h, basal (AID 1164). Particulars: higher = more signal.
Assay [4] in a line: MM1S cell viability effects, profiling panel, calcein-AM fluorescence, 48 h, basal (AID 1165).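 Note: viability of MM1S multiple myeloma cells under basal unstimulated conditions.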 Particulars: higher = more signal.
The nature of assay [5]: basal RPMI8226 viability, no added stimulus, profiling panel, cell-based, calcein-AM fluorescence, 48 h, PK04 Diversity Set (AID 1166).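 Note: cells grown under basal conditions without added stimulus.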 The following applies: RPMI8226 myeloma viability, higher = more signal.
Assay [6] can be described thus: basal HepG2 mitochondrial membrane potential changes, profiling panel, cell-based, JC-1 fluorescence, 24 h, 100 nL compound (AID 1167). Particulars: higher = more signal.
Assay [7] can be described thus: basal 3T3-L1 adipocyte mitochondrial potential changes, profiling panel, cell-based, JC-1 fluorescence, 3T3-L1 adipocytes, 24 h, 100 nL compound (AID 1168). Particulars: JC-1 mitochondrial fluorescence, higher = more signal, called active from +8 up or from −8 down.
The nature of assay [8]: basal RPMI8226 mitochondrial membrane potential changes, profiling panel, cell-based, JC-1 fluorescence, 24 h, 100 nL compound (AID 1169). The following applies: RPMI8226 myeloma, JC-1 mitochondrial potential fluorescence, higher = more signal.
The nature of assay [9]: basal MM1S mitochondrial membrane potential changes, profiling panel, cell-based, JC-1 fluorescence, 24 h, 100 nL compound (AID 1170). Particulars: higher = more signal.
Assay [10] is described as follows: A549 lung cancer cell viability effects, profiling panel, resazurin fluorescence, 24 h, PK04 Diversity Set (AID 1171). The following applies: higher = more signal, called active from +8 up or from −8 down.

Each structure is given as a SMILES string. The source made the active and inactive calls.
Note: test concentration not given here.

Turning to `C=C(CCCC)/C(=C/C[C@@H](OC(=O)c1ccncc1)c1ccccc1OCCO)c1cnc2ccccc2c1`, the z-score is 0.453 in assay [1]; 1.21 in [2]; -0.158 in assay [3]; -3.2 in [4]; -2 in assay [5]; 1.41 in [6]. Besides, the z-score in assay [7] is -2 (inactive); in [8] it was -0.629; in [9], 1.46; in [10], -0.488 (inactive).
Regarding `CCOC(=O)C[C@H]1[C@H](OC(=O)c2cc3ccccc3oc2=O)[C@@H](NC(=O)c2ccc(-c3ccccc3)cc2)c2cc(OCCCO)ccc2N1C(=O)c1ccccc1`, the z-score in [1] is 0.182; in assay [2], 1.82; in assay [3], 0.404; in assay [4] it was 0.172; in assay [5], -0.841; in [6], 1.27. The z-score was -0.445 (inactive) in assay [7], -0.337 in assay [8], -0.595 in assay [9] and -1.1 (inactive) in assay [10].
Regarding `O=C(NCC(F)(F)F)[C@@H]1c2ccccc2C(=O)N(Cc2ccccc2C(F)(F)F)[C@H]1c1ccc(CO)cc1`, the z-score in assay [1] was 0.215; in assay [2] it was -0.484; in assay [3], 0.0606; in assay [4] it was 0.0756; in assay [5], -0.328; in [6], 0.277. The z-score was -1.07 (inactive) in [7], 0.0161 in assay [8], -0.894 in assay [9] and 0.456 (inactive) in assay [10].
On to `C=CCC(OC(C)=O)[C@@H]1[C@@H](N(Cc2cccc3ccccc23)C(=O)Cc2ccc(F)cc2)c2cc(OCCCO)ccc2N1C(=O)c1ccc2ccccc2n1` (stereo not given in full), for which the z-score in assay [1] was -0.359; in assay [2], 0.389; in assay [3], -0.117; in [4], 0.866; in assay [5] it was -0.381; in assay [6] it was 1.69. Moreover, the z-score in assay [7] was -0.109 (inactive); in assay [8], 0.515; in assay [9], -0.669; in assay [10], 0.067 (inactive).
In the case of `O=C1O[C@@H](c2ccccc2)[C@@H](c2ccccc2)N2[C@@H](c3ccc(O)cc3)[C@]3(C(=O)Nc4ccc(C#CC5(O)CCCCCC5)cc43)[C@@H](C(=O)NC[C@H](O)c3ccccc3)[C@H]12`, the z-score in assay [1] is -0.0476; in assay [2], 0.264; in assay [3] it was -0.181; in assay [4], -2.14; in assay [5], -1.31; in [6], -2.14. Moreover, the z-score in [7] was -1.16 (inactive); in assay [8], -0.66; in assay [9] it was -0.279; in assay [10], 0.119 (inactive).
Regarding `C[N+](C)(C)CCCC[C@@H]1NC(=O)[C@H]2C[C@@H](C(=O)NCCCCCCN)[C@@H](c3ccc(O)cc3)N2C1=O`, the z-score was 0.811 in [1]; 0.629 in [2]; 0.38 in assay [3]; -1.39 in [4]; 0.135 in [5]; 1.28 in assay [6]. Besides, the z-score in [7] was 0.367 (inactive); in assay [8] it was -0.0466; in assay [9] it was 0.596; in [10] it was 0.169 (inactive).
Consider `CN1C(=O)C2C=CC(C(O)c3ccc(F)cc3)N(Nc3ccccc3)C2C1=O` (stereo not given), for which the z-score in assay [1] was -0.434; in [2] it was -1.02; in assay [3], -0.613; in assay [4], -1.82; in [5], 0.196; in [6], -1.81. For the same molecule, the z-score was -0.8 (inactive) in [7], 0.663 in [8], 0.431 in assay [9] and -0.369 (inactive) in [10].
As to `COc1ccc([Si](C)(C)[C@@H]2[C@@H](CC(=O)N(CCO)Cc3ccccc3)O[C@]3(C(=O)N(c4ccccc4)c4ccccc43)[C@H]2C)cc1`, the z-score in assay [1] is -2.69; in assay [2], 1.11; in assay [3], -4.56; in assay [4], -2.67; in assay [5] it was -4.36; in [6] it was -0.899. In addition, the z-score was 0.928 (inactive) in assay [7], -1.08 in assay [8], -2.3 in assay [9] and -1.94 (inactive) in [10].
With `O=C1N(Cc2ccccc2)c2ccccc2[C@@H]2OC(c3ccc(OCCCO)cc3)=N[C@]12Cc1ccccc1`, the z-score was -1.43 in [1]; 1.24 in assay [2]; -1.98 in [3]; -3.26 in [4]; -4.42 in assay [5]; -1.11 in assay [6]. Further, the z-score in [7] is 0.983 (inactive); in assay [8], -1.37; in assay [9] it was -0.884; in [10], -1.72 (inactive).
For the molecule `O[C@@H](Cc1ccccc1)[C@@H](/C=C/C1CC1)N(CC#Cc1ccccc1)Cc1cccc(Cl)c1`, the z-score in assay [1] was 0.136; in [2], -0.166; in assay [3], 0.891; in assay [4], -0.217; in [5], -0.0958; in assay [6], -0.549. The z-score in [7] was 0.274 (inactive); in assay [8], 0.256; in assay [9], -1.16; in assay [10] it was 2.89 (inactive).
For the molecule `C=C(/C(=C/C[C@H](OC(C)=O)c1cccc(OCCO)c1)c1cnc2ccccc2c1)C(C)C`, the z-score in [1] is 0.336; in [2] it was 0.811; in [3], 0.0181; in assay [4], -0.861; in [5] it was 0.0738; in [6] it was 1.28. Moreover, the z-score in assay [7] was 0.224 (inactive); in [8] it was 0.649; in [9], -0.105; in assay [10], 0.236 (inactive).
Turning to `[N-]=[N+]=NCc1ccccc1C[C@@]1(C(=O)N2CCCCC2)N=C(c2ccc(OCCCO)cc2)O[C@@H]1c1ccccc1`, the z-score in assay [1] is -1.26; in assay [2], -0.813; in [3] it was -2.13; in assay [4] it was -3.11; in [5], -4.35; in assay [6], 0.622. For the same molecule, the z-score in assay [7] is -0.209 (inactive); in [8], -1.28; in assay [9] it was -2.34; in [10], -0.949 (inactive).
For the molecule `COC(=O)[C@@]1(Cc2ccc(F)cc2)[C@H]2c3cc(C(=O)N(C)C)n(Cc4cc(F)cc5c4OCOC5)c3C[C@H]2CN1C(=O)c1ccccc1`, the z-score in assay [1] is 0.217; in assay [2] it was 0.572; in assay [3], 0.607; in assay [4], -1.25; in [5] it was -1.9; in [6], 1.76. In addition, the z-score in assay [7] is -0.737 (inactive); in assay [8], -0.74; in assay [9] it was -0.942; in assay [10] it was -1.8 (inactive).
Regarding `CC(=O)NCCCC[C@@H]1NC(=O)[C@H]2C[C@@H](C(=O)NCCCC[N+](C)(C)C)[C@@H](c3cccc(OCCO)c3)N2C1=O`, the z-score in assay [1] was -0.443; in [2] it was 0.247; in assay [3], -0.641; in assay [4] it was -1.7; in assay [5] it was 0.206; in assay [6] it was 0.105. The z-score in [7] was 0.169 (inactive); in assay [8], -0.336; in assay [9], 1.03; in assay [10] it was -0.549 (inactive).
`COC(=O)[C@@]1(Cc2ccc(OC)cc2)[C@H]2c3cc(C(=O)N(C)C)n(CCO)c3C[C@H]2CN1C(=O)c1ccccc1`: the z-score in assay [1] is -1.58; in [2], 0.611; in [3], -0.516; in [4] it was -1.25; in [5], -0.755; in assay [6] it was -0.133. Also, the z-score in assay [7] was -1.36 (inactive); in [8], -0.577; in assay [9] it was -0.327; in assay [10] it was -0.0699 (inactive).

The record behind these values is PubChem BioAssay.
